Data from the supplement of paper PMC11001985.

These targets were tested with C#CCNC(=O)CCSSCCC(=O)NCCc1ccc(C=O)c(C=O)c1 (assay: lysine labeling ratio R10:1 (500 µM / 50 µM probe), SILAC-ABPP in living cells; higher = lower intrinsic lysine reactivity toward the probe, active = 2 or less). Conditions: HeLa; probe concentrations 500 vs 50 µM.
In short: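 SILAC light and heavy living HeLa cells in PBS at room temperature were labelled with 50 µM or 500 µM of an alkyne-tagged, disulfide-linked lysine probe, with forward and reverse label swaps. Mixed lysates were clicked to biotin-azide, trypsin-digested, captured on neutravidin, DTT-released, alkylated and analysed by LC-MS/MS on a TIMS-TOF Pro. R is the filtered median high-probe/low-probe MS1 peptide ratio per lysine, then the median across forward and reverse replicates. Ratios are capped at 20.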

Sequence of UniProt Q15149 (Q15149 whole entry): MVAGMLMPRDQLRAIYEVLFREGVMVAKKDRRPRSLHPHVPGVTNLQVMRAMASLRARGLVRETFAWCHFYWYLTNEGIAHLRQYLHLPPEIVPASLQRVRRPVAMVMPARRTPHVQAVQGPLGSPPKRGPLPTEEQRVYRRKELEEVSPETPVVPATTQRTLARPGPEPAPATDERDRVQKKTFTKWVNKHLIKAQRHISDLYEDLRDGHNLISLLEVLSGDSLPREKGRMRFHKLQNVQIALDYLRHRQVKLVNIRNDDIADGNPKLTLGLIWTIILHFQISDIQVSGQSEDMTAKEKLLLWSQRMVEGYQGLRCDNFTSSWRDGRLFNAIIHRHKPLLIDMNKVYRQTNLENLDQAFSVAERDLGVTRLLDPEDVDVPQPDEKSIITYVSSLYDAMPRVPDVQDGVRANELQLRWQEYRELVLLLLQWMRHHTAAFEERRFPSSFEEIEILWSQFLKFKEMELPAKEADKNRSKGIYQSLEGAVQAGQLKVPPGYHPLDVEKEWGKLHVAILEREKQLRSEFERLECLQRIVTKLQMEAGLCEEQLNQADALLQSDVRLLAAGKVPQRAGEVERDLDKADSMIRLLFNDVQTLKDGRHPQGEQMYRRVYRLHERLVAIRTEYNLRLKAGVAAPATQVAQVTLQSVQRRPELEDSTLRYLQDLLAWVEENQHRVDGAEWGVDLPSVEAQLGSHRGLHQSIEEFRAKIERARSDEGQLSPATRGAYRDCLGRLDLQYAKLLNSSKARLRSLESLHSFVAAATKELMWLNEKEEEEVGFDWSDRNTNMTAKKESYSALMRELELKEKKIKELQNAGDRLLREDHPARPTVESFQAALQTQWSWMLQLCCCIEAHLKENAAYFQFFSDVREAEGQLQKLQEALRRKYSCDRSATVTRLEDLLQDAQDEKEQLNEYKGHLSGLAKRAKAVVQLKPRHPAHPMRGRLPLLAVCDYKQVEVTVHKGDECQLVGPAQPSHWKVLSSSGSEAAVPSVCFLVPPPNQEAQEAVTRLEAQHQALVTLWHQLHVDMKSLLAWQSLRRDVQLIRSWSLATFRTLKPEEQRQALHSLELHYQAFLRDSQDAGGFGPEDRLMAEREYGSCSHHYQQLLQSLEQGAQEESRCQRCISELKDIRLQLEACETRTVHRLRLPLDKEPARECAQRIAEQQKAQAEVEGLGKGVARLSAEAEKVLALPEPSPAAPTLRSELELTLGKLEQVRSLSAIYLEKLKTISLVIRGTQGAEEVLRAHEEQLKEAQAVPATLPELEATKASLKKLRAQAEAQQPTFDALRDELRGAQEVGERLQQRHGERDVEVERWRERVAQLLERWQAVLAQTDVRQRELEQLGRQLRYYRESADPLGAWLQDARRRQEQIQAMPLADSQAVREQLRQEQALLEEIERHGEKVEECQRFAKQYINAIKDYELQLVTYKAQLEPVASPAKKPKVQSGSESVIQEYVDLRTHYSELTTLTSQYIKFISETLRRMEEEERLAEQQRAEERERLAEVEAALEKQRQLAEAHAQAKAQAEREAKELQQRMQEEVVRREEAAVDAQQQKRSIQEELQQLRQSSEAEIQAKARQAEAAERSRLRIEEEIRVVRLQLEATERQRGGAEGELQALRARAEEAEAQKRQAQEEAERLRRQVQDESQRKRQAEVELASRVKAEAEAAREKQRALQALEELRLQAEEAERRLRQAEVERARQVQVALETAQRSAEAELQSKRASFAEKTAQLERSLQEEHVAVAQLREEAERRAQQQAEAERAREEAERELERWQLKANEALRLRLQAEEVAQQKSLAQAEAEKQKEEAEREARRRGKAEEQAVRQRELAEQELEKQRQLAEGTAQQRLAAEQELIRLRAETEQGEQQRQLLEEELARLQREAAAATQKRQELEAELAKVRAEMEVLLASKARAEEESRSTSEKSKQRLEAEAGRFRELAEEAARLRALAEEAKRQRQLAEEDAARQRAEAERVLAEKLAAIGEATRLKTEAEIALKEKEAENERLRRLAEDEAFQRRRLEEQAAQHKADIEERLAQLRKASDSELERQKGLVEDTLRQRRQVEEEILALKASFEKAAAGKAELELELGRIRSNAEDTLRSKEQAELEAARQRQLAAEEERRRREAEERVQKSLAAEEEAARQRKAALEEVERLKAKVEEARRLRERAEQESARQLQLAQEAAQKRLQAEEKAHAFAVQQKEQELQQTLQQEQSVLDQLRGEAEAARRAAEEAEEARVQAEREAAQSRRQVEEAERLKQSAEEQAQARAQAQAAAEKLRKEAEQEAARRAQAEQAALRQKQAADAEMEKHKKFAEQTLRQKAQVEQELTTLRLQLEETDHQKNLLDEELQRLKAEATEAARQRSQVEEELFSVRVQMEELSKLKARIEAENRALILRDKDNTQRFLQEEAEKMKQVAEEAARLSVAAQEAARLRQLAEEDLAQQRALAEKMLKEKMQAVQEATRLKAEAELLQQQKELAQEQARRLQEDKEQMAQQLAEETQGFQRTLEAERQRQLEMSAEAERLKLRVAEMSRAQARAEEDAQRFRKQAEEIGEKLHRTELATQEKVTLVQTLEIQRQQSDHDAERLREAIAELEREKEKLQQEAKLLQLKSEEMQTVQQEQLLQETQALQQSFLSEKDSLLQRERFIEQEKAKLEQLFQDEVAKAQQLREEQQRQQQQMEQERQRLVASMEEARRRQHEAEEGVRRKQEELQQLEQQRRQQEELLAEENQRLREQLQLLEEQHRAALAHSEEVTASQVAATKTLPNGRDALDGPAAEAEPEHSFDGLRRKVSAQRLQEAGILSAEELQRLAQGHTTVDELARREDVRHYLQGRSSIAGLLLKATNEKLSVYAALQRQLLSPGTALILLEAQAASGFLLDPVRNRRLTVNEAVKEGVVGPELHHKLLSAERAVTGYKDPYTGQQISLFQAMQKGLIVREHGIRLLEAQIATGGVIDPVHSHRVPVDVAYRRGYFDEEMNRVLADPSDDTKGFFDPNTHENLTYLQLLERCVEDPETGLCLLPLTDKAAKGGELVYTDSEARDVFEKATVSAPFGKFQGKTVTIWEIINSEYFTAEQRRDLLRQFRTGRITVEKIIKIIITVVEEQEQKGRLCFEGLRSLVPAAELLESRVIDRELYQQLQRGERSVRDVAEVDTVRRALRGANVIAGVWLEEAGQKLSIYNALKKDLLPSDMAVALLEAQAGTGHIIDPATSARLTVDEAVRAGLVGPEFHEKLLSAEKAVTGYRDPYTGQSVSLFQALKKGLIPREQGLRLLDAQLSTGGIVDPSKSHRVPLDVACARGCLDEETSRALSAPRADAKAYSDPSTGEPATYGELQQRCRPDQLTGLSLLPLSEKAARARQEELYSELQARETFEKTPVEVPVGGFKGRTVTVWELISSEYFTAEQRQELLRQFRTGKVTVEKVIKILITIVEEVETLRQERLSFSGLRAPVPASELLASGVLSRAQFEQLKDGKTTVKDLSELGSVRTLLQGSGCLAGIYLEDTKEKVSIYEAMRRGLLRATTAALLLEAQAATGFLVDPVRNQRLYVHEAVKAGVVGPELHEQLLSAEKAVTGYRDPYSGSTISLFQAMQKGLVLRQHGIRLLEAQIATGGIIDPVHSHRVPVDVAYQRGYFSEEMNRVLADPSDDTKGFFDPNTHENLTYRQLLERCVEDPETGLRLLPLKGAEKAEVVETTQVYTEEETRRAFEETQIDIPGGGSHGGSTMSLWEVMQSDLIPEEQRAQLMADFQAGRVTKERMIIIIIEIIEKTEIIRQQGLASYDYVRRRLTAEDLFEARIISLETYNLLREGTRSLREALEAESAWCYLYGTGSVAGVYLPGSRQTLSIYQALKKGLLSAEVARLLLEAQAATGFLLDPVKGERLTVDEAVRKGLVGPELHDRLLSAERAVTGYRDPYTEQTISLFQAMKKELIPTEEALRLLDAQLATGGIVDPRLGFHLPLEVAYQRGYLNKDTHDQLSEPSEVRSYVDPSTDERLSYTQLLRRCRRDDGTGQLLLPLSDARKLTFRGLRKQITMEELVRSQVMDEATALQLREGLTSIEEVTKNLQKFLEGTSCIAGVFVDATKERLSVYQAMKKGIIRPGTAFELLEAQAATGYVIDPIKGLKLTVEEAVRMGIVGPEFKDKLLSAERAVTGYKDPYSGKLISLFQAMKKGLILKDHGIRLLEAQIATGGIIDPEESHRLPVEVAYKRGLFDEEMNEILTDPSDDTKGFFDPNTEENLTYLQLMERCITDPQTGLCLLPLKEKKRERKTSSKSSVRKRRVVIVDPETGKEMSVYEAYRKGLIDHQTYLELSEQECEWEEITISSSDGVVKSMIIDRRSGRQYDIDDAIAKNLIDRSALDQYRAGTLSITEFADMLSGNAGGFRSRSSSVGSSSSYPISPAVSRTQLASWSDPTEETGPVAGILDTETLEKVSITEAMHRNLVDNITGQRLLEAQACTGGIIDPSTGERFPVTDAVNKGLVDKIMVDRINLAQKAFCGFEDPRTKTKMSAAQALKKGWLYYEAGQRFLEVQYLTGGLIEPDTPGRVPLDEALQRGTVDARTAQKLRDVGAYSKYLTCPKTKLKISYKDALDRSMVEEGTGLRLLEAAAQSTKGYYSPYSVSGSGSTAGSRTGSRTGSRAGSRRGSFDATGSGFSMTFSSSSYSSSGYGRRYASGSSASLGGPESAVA
Sequence of UniProt P07237 (P07237 whole entry, looked up): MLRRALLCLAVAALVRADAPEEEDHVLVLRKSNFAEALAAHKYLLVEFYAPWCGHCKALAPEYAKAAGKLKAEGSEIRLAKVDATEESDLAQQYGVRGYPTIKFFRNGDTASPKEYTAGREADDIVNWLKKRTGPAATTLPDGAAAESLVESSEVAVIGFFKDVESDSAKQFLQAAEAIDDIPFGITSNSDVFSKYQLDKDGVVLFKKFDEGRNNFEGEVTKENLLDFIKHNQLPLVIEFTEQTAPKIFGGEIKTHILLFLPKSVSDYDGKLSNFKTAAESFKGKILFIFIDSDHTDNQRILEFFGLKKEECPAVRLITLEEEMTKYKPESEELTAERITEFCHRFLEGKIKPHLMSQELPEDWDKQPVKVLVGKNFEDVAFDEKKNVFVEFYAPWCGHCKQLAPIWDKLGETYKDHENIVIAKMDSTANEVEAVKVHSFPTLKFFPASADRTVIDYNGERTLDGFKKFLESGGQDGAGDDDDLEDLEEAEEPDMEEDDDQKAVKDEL

Lysine labeling ratio R10:1, inactive:
UniProt Q15149 (lysine site: K1996) 3.69
FAT4 (lysine site: K2566) (UniProt Q6V0I7) 2.59
HNRNPC (lysine site: K94) (UniProt P07910) 3.25
UniProt P54851 (lysine site: K129) 4.76
PDCD6IP (lysine site: K285) (UniProt Q8WUM4) 15.7
MYH9 (lysine site: K299) (UniProt P35579) 2.23
P4HB (lysine site: K103) (UniProt P07237) 4.27

Lysine labeling ratio R10:1, active:
NOTCH1 (lysine site: K185) (UniProt P46531) 1.8
EPRS (lysine site: K666) (UniProt P07814) 0.985
DISP1 (lysine site: K369) (UniProt Q96F81) 1.37
LNPEP (lysine site: K626) (UniProt Q9UIQ6) 0.72
UniProt P25705 (lysine site: K434) 1.73
UniProt Q15149 (lysine site: K2154) 1.47
HNRNPL (lysine site: K538) (UniProt P14866) 1.29
UniProt Q14574 (lysine site: K381) 1.61
EGFR (lysine site: K133) (UniProt P00533) 1.08
CAPZB (lysine site: K237) (UniProt P47756) 1.4
